Laboratory results as given in the supplement of paper PMC11732987, “Enantioselective OTUD7B fragment discovery through chemoproteomics screening and high-throughput optimisation” (Communications Chemistry, 2025).

How the values were obtained:
Test in all cases: log2 ratio of Biotin-Ahx-Ub-VS probe labelling (fragment/DMSO); higher = less target engagement (more negative = stronger competition), active = hit call of the paper (q ≤ 0.05, log2 ratio ≤ -1)
Conditions in all cases: compound concentration: 200 uM; treatment time: 3 h
USP34 = USP34 (UniProt Q70CQ2)
Outline: (§1)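 Labelling with Biotin-Ahx-Ub-VS (0.5 µM final, 1 h) followed a 3 h triplicate treatment of HEK293T lysate (495 µg per sample, Tris/CHAPS/IGEPAL buffer with protease inhibitors) with fragment at 200 µM or vehicle. Labelled DUBs were NeutrAvidin-enriched, digested with LysC and trypsin, and run by diaPASEF LC-MS/MS. The values, average log2 fragment/vehicle ratios by unpaired t-test, come from global-median-normalised Spectronaut label-free quantities. Proteins with ≥2 unique peptides were used.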

USP36 = molecular target: T1, USP36 (UniProt Q9P275)
T1 sequence (whole entry): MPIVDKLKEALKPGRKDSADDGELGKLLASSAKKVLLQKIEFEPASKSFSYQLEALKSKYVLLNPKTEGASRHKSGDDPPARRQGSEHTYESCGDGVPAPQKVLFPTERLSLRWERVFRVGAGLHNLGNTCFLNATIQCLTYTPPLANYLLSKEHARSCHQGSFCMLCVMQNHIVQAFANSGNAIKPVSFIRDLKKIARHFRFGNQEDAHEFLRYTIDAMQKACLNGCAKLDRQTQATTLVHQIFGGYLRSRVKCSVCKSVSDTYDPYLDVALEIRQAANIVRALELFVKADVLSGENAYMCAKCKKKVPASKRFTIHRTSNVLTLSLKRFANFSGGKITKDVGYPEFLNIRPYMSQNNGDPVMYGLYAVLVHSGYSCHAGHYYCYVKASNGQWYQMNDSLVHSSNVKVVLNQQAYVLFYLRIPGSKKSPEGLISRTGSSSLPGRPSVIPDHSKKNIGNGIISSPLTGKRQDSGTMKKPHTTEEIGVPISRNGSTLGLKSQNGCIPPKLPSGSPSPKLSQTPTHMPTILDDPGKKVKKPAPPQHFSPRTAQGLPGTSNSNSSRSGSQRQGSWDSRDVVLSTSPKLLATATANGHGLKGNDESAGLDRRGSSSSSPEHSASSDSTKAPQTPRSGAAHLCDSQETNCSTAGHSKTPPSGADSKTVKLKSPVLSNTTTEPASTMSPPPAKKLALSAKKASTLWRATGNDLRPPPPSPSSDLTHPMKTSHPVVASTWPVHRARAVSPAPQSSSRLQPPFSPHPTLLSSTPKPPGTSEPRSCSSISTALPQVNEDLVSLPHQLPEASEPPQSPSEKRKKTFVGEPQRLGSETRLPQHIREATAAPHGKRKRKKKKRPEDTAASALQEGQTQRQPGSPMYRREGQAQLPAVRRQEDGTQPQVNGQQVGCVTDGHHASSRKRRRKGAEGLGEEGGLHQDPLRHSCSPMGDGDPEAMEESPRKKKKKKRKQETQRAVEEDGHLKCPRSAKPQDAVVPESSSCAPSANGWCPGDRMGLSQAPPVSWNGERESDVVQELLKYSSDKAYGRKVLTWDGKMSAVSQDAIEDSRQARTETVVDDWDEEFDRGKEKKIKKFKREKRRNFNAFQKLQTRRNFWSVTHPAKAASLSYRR
Outline: as §1

USP38 = molecular target: T2, USP38 (UniProt Q8NB14)
T2 sequence (whole entry): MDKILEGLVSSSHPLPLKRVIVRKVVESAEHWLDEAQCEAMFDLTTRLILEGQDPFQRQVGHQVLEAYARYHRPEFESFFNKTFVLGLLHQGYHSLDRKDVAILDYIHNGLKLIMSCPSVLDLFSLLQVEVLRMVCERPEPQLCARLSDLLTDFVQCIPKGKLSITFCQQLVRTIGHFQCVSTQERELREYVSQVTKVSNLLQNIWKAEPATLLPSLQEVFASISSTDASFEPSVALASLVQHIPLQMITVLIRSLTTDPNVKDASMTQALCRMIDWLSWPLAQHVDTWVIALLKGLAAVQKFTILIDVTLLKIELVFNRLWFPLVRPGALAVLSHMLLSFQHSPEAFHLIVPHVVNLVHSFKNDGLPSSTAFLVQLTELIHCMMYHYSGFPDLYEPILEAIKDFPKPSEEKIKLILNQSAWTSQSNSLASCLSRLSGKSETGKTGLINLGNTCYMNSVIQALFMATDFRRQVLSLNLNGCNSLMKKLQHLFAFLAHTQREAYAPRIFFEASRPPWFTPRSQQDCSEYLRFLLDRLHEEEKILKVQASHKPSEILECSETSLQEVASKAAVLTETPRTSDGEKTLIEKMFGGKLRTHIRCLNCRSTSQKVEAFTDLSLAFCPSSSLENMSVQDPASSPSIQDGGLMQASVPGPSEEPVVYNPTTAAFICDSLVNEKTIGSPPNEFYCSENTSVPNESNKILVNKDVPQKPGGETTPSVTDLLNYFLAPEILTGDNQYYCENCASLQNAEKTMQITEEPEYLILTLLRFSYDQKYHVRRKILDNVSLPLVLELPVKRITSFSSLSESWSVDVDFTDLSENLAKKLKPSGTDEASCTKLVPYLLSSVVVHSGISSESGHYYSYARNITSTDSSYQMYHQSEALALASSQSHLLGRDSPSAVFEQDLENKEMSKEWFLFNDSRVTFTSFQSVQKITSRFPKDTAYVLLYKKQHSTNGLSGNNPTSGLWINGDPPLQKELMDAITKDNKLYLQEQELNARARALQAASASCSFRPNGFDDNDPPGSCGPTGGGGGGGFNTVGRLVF
Outline: as §1

USP39 = molecular target: T3, USP39 (UniProt Q53GS9)
T3 sequence (whole entry): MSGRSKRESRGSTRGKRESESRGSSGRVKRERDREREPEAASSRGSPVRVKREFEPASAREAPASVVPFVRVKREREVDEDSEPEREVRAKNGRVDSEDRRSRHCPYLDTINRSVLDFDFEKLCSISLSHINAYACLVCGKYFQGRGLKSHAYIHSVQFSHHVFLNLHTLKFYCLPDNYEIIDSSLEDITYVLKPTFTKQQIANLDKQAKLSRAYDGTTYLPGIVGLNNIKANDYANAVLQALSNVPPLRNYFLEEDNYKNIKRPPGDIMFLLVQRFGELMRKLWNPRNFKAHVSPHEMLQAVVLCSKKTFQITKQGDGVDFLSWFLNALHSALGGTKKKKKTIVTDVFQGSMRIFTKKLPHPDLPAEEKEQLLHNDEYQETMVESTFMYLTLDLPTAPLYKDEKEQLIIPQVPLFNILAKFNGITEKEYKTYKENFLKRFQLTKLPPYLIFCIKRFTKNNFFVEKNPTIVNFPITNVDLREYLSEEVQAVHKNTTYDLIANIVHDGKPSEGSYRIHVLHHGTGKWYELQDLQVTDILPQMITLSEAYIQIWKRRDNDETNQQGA
Outline: as §1

USP4 = molecular target: T4, USP4 (UniProt Q13107)
T4 sequence (whole entry): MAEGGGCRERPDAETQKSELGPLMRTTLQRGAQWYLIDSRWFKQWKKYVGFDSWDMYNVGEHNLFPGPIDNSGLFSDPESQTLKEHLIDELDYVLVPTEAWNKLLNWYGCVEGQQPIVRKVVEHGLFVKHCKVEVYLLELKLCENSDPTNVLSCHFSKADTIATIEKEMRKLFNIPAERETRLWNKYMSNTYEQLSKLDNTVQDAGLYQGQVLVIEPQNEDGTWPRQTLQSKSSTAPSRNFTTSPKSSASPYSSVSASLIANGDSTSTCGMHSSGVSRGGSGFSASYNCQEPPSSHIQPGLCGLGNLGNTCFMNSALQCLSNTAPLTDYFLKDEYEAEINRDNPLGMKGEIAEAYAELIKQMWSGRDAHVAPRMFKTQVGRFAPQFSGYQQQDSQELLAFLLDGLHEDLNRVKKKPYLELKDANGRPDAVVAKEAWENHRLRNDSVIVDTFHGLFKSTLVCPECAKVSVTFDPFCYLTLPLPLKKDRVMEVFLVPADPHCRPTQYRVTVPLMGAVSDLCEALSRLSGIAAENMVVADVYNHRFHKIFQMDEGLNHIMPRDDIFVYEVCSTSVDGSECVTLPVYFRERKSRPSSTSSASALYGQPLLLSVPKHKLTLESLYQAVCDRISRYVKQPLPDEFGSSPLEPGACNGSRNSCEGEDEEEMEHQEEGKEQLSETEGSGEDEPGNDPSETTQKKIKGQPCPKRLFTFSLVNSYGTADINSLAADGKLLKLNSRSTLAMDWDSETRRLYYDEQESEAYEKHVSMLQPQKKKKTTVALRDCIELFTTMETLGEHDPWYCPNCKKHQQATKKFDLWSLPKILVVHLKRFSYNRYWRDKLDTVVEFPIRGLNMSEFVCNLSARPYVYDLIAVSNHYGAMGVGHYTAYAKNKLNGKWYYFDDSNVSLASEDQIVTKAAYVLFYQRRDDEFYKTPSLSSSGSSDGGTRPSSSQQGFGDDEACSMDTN
Outline: as §1

Measured: log2 ratio of Biotin-Ahx-Ub-VS probe labelling

Sequence of USP34 (Q70CQ2 whole entry, the tested form may be a part): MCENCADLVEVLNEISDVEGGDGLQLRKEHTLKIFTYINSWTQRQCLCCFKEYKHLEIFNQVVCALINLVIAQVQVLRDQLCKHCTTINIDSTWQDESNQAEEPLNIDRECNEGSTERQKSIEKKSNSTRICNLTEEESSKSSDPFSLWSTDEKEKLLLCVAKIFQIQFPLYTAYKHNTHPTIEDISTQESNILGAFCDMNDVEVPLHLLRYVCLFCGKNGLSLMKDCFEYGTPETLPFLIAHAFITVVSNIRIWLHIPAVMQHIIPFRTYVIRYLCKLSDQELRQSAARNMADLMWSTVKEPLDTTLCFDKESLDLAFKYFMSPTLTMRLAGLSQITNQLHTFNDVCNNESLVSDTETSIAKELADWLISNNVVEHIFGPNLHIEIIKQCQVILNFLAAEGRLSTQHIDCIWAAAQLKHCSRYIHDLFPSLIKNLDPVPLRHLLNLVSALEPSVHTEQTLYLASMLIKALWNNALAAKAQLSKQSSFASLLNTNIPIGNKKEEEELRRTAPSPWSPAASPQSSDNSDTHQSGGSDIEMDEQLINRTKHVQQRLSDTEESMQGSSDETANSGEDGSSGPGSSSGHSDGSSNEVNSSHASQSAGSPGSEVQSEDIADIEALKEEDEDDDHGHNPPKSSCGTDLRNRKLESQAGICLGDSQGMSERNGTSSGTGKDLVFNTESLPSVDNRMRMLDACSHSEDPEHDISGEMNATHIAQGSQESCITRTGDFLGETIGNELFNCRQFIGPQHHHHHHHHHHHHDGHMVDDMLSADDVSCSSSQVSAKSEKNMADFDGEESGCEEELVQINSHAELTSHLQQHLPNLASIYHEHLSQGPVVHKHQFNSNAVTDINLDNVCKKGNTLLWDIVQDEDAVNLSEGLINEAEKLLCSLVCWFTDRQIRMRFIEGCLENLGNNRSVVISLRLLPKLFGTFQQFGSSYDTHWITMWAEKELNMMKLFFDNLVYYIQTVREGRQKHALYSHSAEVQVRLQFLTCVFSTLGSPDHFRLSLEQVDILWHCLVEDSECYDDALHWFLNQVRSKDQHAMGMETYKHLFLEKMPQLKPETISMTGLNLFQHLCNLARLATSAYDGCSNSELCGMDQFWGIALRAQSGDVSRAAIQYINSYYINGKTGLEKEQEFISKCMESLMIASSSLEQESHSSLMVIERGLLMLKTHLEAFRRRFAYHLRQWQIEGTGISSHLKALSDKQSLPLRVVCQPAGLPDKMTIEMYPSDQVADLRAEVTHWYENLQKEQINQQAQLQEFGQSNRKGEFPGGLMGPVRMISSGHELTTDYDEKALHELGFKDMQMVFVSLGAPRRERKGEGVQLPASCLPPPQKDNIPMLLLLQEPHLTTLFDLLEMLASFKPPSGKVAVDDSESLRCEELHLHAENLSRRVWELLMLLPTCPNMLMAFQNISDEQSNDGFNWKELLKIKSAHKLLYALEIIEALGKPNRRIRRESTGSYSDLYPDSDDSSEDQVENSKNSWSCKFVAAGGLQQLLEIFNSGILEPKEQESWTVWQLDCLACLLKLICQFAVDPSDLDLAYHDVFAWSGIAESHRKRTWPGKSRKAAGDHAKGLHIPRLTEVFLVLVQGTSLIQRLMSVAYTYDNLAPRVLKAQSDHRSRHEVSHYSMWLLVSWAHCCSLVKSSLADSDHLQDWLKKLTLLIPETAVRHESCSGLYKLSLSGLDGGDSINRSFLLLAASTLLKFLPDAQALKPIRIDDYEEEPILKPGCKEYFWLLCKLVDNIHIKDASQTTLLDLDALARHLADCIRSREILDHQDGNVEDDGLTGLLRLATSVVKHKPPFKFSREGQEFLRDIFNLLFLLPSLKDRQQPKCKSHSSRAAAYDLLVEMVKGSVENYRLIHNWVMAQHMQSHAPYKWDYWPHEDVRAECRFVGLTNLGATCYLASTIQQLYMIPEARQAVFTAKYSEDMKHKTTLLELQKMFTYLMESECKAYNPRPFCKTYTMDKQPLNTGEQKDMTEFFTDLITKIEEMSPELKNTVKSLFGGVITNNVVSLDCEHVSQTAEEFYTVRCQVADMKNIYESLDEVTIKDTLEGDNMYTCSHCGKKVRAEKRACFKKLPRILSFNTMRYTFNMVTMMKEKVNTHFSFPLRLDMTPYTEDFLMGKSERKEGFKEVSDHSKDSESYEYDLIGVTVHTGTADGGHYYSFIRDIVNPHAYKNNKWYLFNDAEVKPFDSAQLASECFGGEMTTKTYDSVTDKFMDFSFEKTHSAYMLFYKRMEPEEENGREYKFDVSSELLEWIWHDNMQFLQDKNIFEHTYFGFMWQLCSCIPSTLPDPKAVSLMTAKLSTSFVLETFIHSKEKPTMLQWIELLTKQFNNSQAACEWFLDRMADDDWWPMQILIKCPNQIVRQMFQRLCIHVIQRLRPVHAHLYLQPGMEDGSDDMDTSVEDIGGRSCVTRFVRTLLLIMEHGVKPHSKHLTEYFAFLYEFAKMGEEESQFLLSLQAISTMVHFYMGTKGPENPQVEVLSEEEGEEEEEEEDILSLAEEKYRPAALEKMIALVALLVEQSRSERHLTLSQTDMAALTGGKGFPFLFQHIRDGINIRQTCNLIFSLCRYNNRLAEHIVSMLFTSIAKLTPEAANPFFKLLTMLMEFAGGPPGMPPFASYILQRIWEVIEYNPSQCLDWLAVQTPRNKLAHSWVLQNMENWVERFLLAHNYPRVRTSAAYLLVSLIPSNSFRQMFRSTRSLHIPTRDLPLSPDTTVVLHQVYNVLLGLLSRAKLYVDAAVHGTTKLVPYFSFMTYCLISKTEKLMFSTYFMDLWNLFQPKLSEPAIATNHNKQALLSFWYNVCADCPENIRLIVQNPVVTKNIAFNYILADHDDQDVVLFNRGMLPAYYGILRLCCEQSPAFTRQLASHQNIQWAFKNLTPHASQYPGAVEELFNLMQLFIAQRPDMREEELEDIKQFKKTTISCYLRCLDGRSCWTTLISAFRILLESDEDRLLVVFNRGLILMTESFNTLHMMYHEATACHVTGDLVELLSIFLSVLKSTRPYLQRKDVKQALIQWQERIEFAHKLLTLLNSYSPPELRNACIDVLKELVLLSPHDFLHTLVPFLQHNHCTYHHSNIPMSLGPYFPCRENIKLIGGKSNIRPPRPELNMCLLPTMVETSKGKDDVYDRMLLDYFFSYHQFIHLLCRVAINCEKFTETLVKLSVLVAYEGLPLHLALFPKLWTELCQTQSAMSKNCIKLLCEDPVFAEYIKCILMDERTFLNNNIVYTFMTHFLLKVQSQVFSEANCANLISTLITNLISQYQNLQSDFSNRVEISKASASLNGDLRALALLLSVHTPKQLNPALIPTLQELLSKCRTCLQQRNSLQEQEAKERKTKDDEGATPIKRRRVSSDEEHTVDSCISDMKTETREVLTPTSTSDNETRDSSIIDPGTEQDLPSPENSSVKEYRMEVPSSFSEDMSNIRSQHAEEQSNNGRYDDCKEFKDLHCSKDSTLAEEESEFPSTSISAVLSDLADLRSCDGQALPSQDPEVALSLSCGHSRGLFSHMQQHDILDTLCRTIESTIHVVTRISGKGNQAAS

O=C(CCl)N1CCC(OCc2ccccc2F)CC1
inactive: USP34 -0.138 | USP36 0.169 | USP38 0.211 | USP39 0.264 | USP4 -0.121
